Screening data deposited in PubChem BioAssay by National Center for Advancing Translational Sciences (NCATS).
Pf growth 96h – P. falciparum growth inhibition at 96 hour, primary screen for plastid delayed-death inhibitors. P. falciparum luciferase reporter growth, 96 h. Potency, µM (top dose mostly 28.7 µM), for the others: at the highest dose activity change, negative = inhibition, most hits filed as inhibitors. AID 504834. 320,000 tested, 6.9% active; also: potency is read from the fitted curve at half-maximal effect; % is scaled to controls: 0 for no effect and ±100 for the full control effect
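Cell-based qHTS: luciferase-tagged P. falciparum in erythrocytes (2% hematocrit, 0.05% parasitemia final) incubated with compounds for 96 hours, 37 C, 5% CO2; luciferase detection reagent then added and luminescence measured.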
Shiga inhibitor – Shiga toxin inhibition | AID 2315 | inhibition, % at 38.7 µM | 290,000 tested, 9.2% active | Vero cells, Shiga toxin protein synthesis inhibition reporter; in the data active = inhibition mostly above about 28%, no sharp cut-off; inactive = mostly below about 43%; also: 0% is about no effect
SARS PLpro yeast – inhibitors of SARS-CoV papain-like protease in yeast | S. cerevisiae expressing SARS-CoV PLpro, growth rescue | AID 485353 | Potency, µM (titrated, usually from 32.9 µM), without a hit: top-dose activity, positive = growth rescue, hits mostly activators | 330,000 tested, 0.19% active; calls by dose curve; also: potency is read from the fitted curve at half-maximal effect; 0% is about no effect; nearly all actives have a fitted effect of over 55% in size
Cycloheximide cs – affects cycloheximide protein synthesis inhibition readout, counter-screen; cell reporter, cycloheximide protein synthesis inhibition counterscreen; AID 2314; max response, %; 300,000 tested, 12% active; in the data active = max response mostly above about 13%, no sharp cut-off; inactive = mostly below about 14%; also: read at 38.3 µM for the half of the compounds with a filed dose; 0% is about no effect
NS1 inh – blocks influenza NS1 protein function | Potency, µM (series often up to 46.1 µM), inactives show top-dose activity, positive = more growth | 270,000 tested, 0.4% active | AID 2326; calls by dose curve; also: potency is read from the fitted curve at half-maximal effect; actives are rising curves; nearly all actives have a fitted effect of over 50% in size
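A cell-based growth assay was used: compounds that relieve NS1-induced slow growth of budding yeast raise OD600. Assay medium was yeast nitrogen base with ammonium sulphate and -URA supplement, pH 6.0, with 2% galactose.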
Pf growth 48h – inhibits P. falciparum growth in the first generation, 48 h; Potency, µM (top dose mostly 28.7 µM), for inactives: at the top dose activity change, negative = inhibition, hits mostly inhibitors; 310,000 tested, 5.9% active; P. falciparum luciferase growth in erythrocytes, 48 h; also: potency is read from the fitted curve at half-maximal effect; % is scaled to controls: 0 for no effect and ±100 for the full control effect
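Read-out is firefly luciferase luminescence from an integrated reporter in P. falciparum, so falling signal marks reduced parasite growth. Infected erythrocytes were at 2% hematocrit and 0.1% parasitemia (final) in Albumax-supplemented RPMI 1640.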
The depositor's hits bear a star; ? = inconclusive; nt = no result shown; + = active, no number; [ ] = remark or other dose. Most compounds without a hit are left out; they make up all but 21% or so of the library. Unless noted, calls follow the shape of the dose curve; as a rule, active = well fitted inhibition curve with a large enough effect; inconclusive = small, poorly fitted or top-dose-only effect, or another doubt; inactive = no such curve, though single readings can be large or run the other way.

SMILES	Pf growth 96h	Shiga inhibitor	SARS PLpro yeast	Cycloheximide cs	NS1 inh	Pf growth 48h
Cc1c(C(=O)N2CCC2)oc2c(F)cccc12	nt	nt	-3.0%	nt	nt	nt
C=CCSc1nc2c(cc1C#N)CCC2	?	28.0	1.5%	15.6*	-41.3%	-7.0%
N#CCSc1nnc2ccc3ccccc3n12	27.5%	+	-0.5%	13.1*	-5.2%	41.0%
CNC(=O)CCc1[nH]c2ccccc2c1Sc1ccccc1	5.22µM*	14.3	9.9%	-3.0	-11.9%	?
CCOC(=O)c1sc2nc(-c3cccnc3)ccc2c1N	22.3%	84.2*	-2.7%	49.9*	0.5%	191.0%
Cc1cccc(NC(=O)c2ccc(S(=O)(=O)N3CCCCCC3)cc2)n1	?	nt	0.2%	nt	nt	?
CC(C)C[C@@H]1NC(=O)[C@H](C(C)C)NC(=O)c2cc([N+](=O)[O-])cc(I)c2OCC[C@@H](C(N)=O)NC1=O	21.0%	-11.4	0.7%	-4.8	?	10.6%
COc1ccc(N2CCN(c3oc(COc4ccccc4)nc3C#N)CC2)cc1	55.2%	34.1	0.4%	11.3	5.8%	13.1µM*
CC1(C)NC(=O)N(CC(O)Cn2nnc3ccccc32)C1=O (centres undefined)	nt	-4.1	-7.0%	-1.1	-0.8%	19.1%
COc1ccc(N=c2oc3c(OC)cccc3cc2C(=O)NCc2ccco2)c(OC)c1	-8.5%	60.1	-4.4%	23.2*	?	12.0%
CC(NC(=O)CN(C)Cc1cccs1)c1ccccc1 (centres undefined)	39.3%	-2.4	0.1%	-2.6	nt	?
CC(=O)Nc1ccc(N(C(=O)Cc2c[nH]c3ccccc23)C(C(=O)NC2CCCCC2)c2ccco2)cc1 (centres undefined)	2.3%	-22.5	1.9%	1.1	25.3%	?
O=C(COC(=O)C1(c2ccc(F)cc2)CCCC1)NC1CC1	-20.5%	-11.8	8.2%	-2.7	-0.5%	nt
CCOC(=O)c1c(NC(=O)c2ccco2)n(C2CCCCC2)c2nc3ccccc3nc12	10.4µM*	107.0	-24.6%	7.7	14.2%	?
O=C(NCc1ccccn1)c1ccc(OC2CCN(Cc3ccccc3)CC2)cc1	62.8%	-5.1	-5.7%	1.4	-10.6%	-5.5%
CC1(C)OC2CC3C4CC(F)C5=CC(=O)C=CC5(C)C4(F)C(O)CC3(C)C2(C(=O)CO)O1 (centres undefined)	5.86µM*	16.1	-0.3%	4.8	-3.6%	?
COc1ccc2[nH]c3c(N4CCN(Cc5ccc6c(c5)OCO6)CC4)ncnc3c2c1	5.86µM*	-34.3	-0.4%	-7.6	-45.4%	4.15µM*
CCOc1ccc(N(CC(=O)NN=C2CCN(C)CC2)S(C)(=O)=O)cc1	-19.9%	10.2	2.8%	-1.1	4.6%	57.5%
O=C(NCc1nc2ccccc2[nH]1)C1=C[C@H](c2csc3ccccc23)C[C@H](OCc2ccc(CO)cc2)O1	14.7µM*	3.0	4.5%	-3.1	?	11.7µM*
CC(C)(C)OC(=O)N1CC=C2C(C#N)=C(N)C(C#N)(C#N)[C@H](c3cccnc3)[C@H]2C1	nt	1.6	0.4%	8.2	8.2%	-19.9%
O=C(COC(=O)CCN=C1NS(=O)(=O)c2ccccc21)NNC(=O)c1ccc(Cl)cc1	-19.7%	nt	0.8%	nt	nt	-21.7%
Cc1cc(-c2nnc(CCC(=O)N(C)CCc3ccccc3)o2)no1	8.6%	74.0*	0.3%	19.4*	-6.1%	25.0%
COc1ccc(NC(=O)c2cccc(OC(F)F)c2)cc1Cl	nt	130.9*	-18.1%	39.3*	-5.8%	193.1%
COc1ccccc1C(O)(C(=O)NNc1ccccc1C)c1ccccc1OC	6.57µM*	-4.8	10.7%	3.8	8.2%	?
CCC(C)N1C(=O)S/C(=C/c2ccc3c(c2)n(C)c(=O)n3C)C1=O (centres undefined)	-29.7%	69.1	-2.1%	30.2*	nt	-14.8%
SMILES	Pf growth 96h	Shiga inhibitor	SARS PLpro yeast	Cycloheximide cs	NS1 inh	Pf growth 48h
Fc1ccc(NC(=S)NCCc2ccccc2)c(F)c1F	-5.9%	109.3*	-21.2%	35.5*	nt	?
CCCCN(CC)CCCNC(=O)c1cn(-c2ccc(OC)cc2)c(=O)c2ccccc12	7.38µM*	-2.1	0.4%	-2.6	-3.8%	-8.8%
COc1ccccc1N1CCN(c2nc3ccccn3c(=O)c2C=O)CC1	?	34.9*	-0.7%	29.2*	-2.7%	-6.1%
CNC(=O)N(O)C1N(c2ccccc2)C(=S)SC1(C)C (centres undefined)	2.08µM*	-8.6	18.3%	7.1	13.9%	-0.1%
CCOc1ccccc1NC(=S)N1CCCc2ccccc21	?	5.9	0.7%	14.0	nt	25.0%
COc1ccc(N(CC(=O)NC2CC3CCC2C3)S(=O)(=O)c2ccc(C)c([N+](=O)[O-])c2)cc1 (centres undefined)	7.9%	-14.4	-0.5%	-4.6	4.8%	?
O=C(NC1CC1)C1=C[C@H](c2csc3ccccc23)C[C@H](OCc2ccc(CO)cc2)O1	?	2.1	-12.2%	-3.5	-33.2%	?
O=C1OCCC1Sc1nc2ccccc2n1-c1ccccc1 (centres undefined)	11.7µM*	-10.9	1.5%	-3.6	-6.4%	nt
CC(C)Cc1cc(C(=O)Nc2sc3c(c2C#N)CCC3)no1	?	-8.6	-7.7%	-0.3	-12.6%	nt
COc1ccc(CN(C(=O)CNC(=O)c2ccco2)C(C(=O)NCC2CCCO2)c2ccccc2)cc1 (centres undefined)	2.33µM*	1.3	3.1%	7.8	-4.4%	-4.4%
COc1cccc(-c2csc(NC(C)=O)n2)c1	15.6%	87.3*	-4.3%	47.1*	-9.2%	44.4%
FC(F)(F)c1ccc(Nc2nnnc3ccccc23)cc1	1.47µM*	36.4	3.6%	21.1*	nt	1.31µM*
NC(=S)Nc1ccc(F)cc1F	0.8%	20.8	0.3%	-0.9	-0.6%	8.4%
COc1ccc(/C=C/C(=O)OCC(=O)NCCNC(=O)COC(=O)/C=C/c2ccc(OC)cc2)cc1	6.0%	19.6	-2.7%	1.3	10.1%	13.4%
CN1CCSc2ccc(C(=O)Nc3cccc(F)c3)cc21	0.0%	52.7*	-3.0%	55.2*	-34.3%	126.3%
O=C(Nc1nc(-c2cccs2)cs1)c1ccc(Cl)cc1	nt	40.7	-25.0%	29.0	-52.5%	-3.4%
CC(CCCC(C)(C)O)NCCO (centres undefined)	-2.5%	-10.9	2.9%	-1.6	0.1%	nt
O=C(/C=C/c1cn(-c2ccccc2)nc1-c1cccnc1)N1CCCC1	?	-5.1	-1.1%	-2.2	nt	?
O=C(c1ccc2ccccc2c1)N1CCCCC1	24.9%	-7.1	1.2%	-3.6	3.5%	5.9%
CCOC(=O)CN1C(=O)C(C)(C)Oc2ccc(C(=O)Nc3ccccc3)cc21	?	36.2	3.4%	13.5*	?	?
Cc1ccc(CC(=S)N2CCOCC2)cc1	13.1µM*	-8.1	-2.8%	1.2	nt	12.8%
COc1ccc([N+](=O)[O-])cc1-c1[nH]c(-c2ccc(C(=O)O)cc2)nc1-c1ccccc1	?	-9.4	-9.1%	1.3	13.3%	8.28µM*
O=C(Nc1ccc([N+](=O)[O-])cc1)Nc1ccc2c(c1)OCCO2	-9.9%	128.8*	4.8%	55.0*	nt	181.5%
O=C(O)c1ccc2c(c1)C(=O)N([C@H](Cc1cccc3ccccc13)C(=O)O)C2=O	11.4%	-4.4	-7.6%	-2.5	nt	9.4%
CCOc1cc(/C=N/NC(=O)c2ccc3c(c2)OCCO3)cc(Br)c1O	-4.1%	76.9*	1.3%	12.2*	-5.9%	1.0%
Cc1ccccc1-n1c(C)cc(/C=N/NC(=O)c2ccncc2)c1C	?	67.9*	-0.5%	35.8*	2.8%	?
CCc1cc2c(SCC(=O)Nc3cc(C)on3)ncnc2s1	-27.0%	-0.8	-3.4%	-3.8	5.5%	-9.0%
